These results are taken from PubChem BioAssay (NCI).

Assay [1] in a line: NCI Yeast Anticancer Drug Screen. Data for the rad50 strain (AID 155).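 Note: 0% = growth of vehicle-only cultures of the same strain.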 The following applies: S. cerevisiae rad50 strain growth inhibition; at 50.0 µM; active compounds read high. In outline: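 DNA repair mutant yeast, compound exposure, growth read-out; inhibition is taken relative to vehicle.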
The nature of assay [2]: NCI Yeast Anticancer Drug Screen. Data for the mec2-1 strain (AID 157). The following applies: S. cerevisiae mec2-1 strain, at 50.0 µM, active compounds read high. The procedure, abridged:
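Each compound was tested on mec2-1 yeast, a strain altered in DNA damage repair or cell cycle control. Growth inhibition is reported relative to vehicle.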

Assay [3] is described as follows: NCI Yeast Anticancer Drug Screen. Data for the sgs1 mgt1 strain (AID 161).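 Note: 0% = growth of cultures given vehicle only.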 The following applies: S. cerevisiae sgs1 mgt1 strain, at 50.0 µM, active compounds read high. In outline: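 Test agents were incubated with a DNA-repair-mutant yeast strain. Growth was then read and compared against vehicle-treated controls.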
Assay [4] in a line: NCI Yeast Anticancer Drug Screen. Data for the cln2 rad14 strain (AID 165).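 Note: 0% = growth equal to vehicle treated cultures.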 Conditions: S. cerevisiae cln2 rad14 strain, at 50.0 µM, active compounds read high. The procedure, abridged:
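Test compounds were added to cln2 rad14 yeast cultures; inhibition of growth was then determined by comparison with vehicle treatment.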

Assay [5] is described as follows: NCI Yeast Anticancer Drug Screen. Data for the bub3 strain (AID 167). Conditions: S. cerevisiae bub3 mutant strain, at 50.0 µM, active compounds read high. In outline:
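In this screen, a yeast mutant lacking normal mitotic checkpoint function is challenged with compound. Relative growth versus vehicle gives the inhibition value.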

A short description of assay [6]: NCI Yeast Anticancer Drug Screen. Data for the mlh1 rad18 strain (AID 175). Conditions: S. cerevisiae mlh1 rad18 strain growth inhibition; at 50.0 µM; active compounds read high. In outline:
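Inhibition values reflect reduced growth of mutant yeast versus vehicle-treated controls following compound exposure; the mutations affect DNA damage repair.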

This is part of a sample that, as a whole, favours compounds with a hit. Of some 79,000 tested, about 15% had one in any assay. A number with no mark means an inactive call. Active and inactive are the calls of the source. Cut-off read from the data, not from the text of the source: active = growth inhibition above about 70%; inactive = the rest.

Take `CCN/C(C)=C\C(=O)OCC`: the growth inhibition is -0.9% in assay [1]; 8.95% in assay [2]; -0.65% in assay [3]; -17.2% in assay [4]; -9.95% in assay [5]; 1.25% in assay [6].

In the case of `CCCOc1ccccc1C(=O)N1CCOCC1`, the growth inhibition in assay [1] was 25%; in assay [2], -0.25%; in assay [3], 7.8%; in assay [4] it was 16.1%; in assay [5] it was 8.8%; in assay [6] it was 15.8%.

For `COc1cc(/C=C/c2ccc(/C=C/c3cc(OC)c(OC)c(OC)c3)cc2)cc(OC)c1OC`, the growth inhibition in assay [1] is 11.2%; in assay [2], -5.65%; in assay [3] it was -29.9%; in assay [4], 1.8%; in assay [5], -8.75%; in assay [6], -9.9%.

On to `Cc1cccnc1N`, for which the growth inhibition in assay [1] is -9.4%; in assay [2], -31.6%; in assay [3], 5.3%; in assay [4] it was -11.6%; in assay [5], -1.15%; in assay [6] it was 14.7%.

With `NC(=O)c1csc([C@@H](O)Cc2ccccc2)n1`, the growth inhibition is -2.25% in assay [1]; 3.5% in assay [2]; 7.5% in assay [3]; -7.7% in assay [4]; 8.35% in assay [5]; 7.95% in assay [6].

In the case of `CCOC(=O)c1cc2c([N+](=O)[O-])cccc2[nH]1`, the growth inhibition was 18.4% in assay [1]; -5.9% in assay [2]; -2.2% in assay [3]; -35.5% in assay [4]; 6.45% in assay [5]; 13.7% in assay [6].

Turning to `FC(F)(F)c1cc(Br)c2ccc3ncccc3c2n1`, the growth inhibition in assay [1] was 6.5%; in assay [2], 8.3%; in assay [3], -1.05%; in assay [4], -5.2%; in assay [5], 6.8%; in assay [6], 3.1%.

For `CCCCCCCCCCCCCCCCCC(=O)Oc1c(C(C)(C)C)cc([N+](=O)[O-])c(C)c1[N+](=O)[O-]`, the growth inhibition in assay [1] was 98.2% (active); in assay [2] it was 99.2% (active); in assay [3], 98.8% (active); in assay [4], 98.9% (active); in assay [5] it was 99.2% (active); in assay [6], 98.2% (active).

As for `CC(=O)OCCOCNC(=S)N/N=C/c1ccc(Br)s1`, the growth inhibition in assay [1] was 15.3%; in assay [2], -8.3%; in assay [3], 20.1%; in assay [4] it was 28.1%; in assay [5], 9.2%; in assay [6], -0.8%.

On to `CC1(C)OC2COC3(COC(C)(C)O3)C(O)C2O1` (stereo unspecified), for which the growth inhibition in assay [1] was -9.05%; in assay [2], 0.2%; in assay [3], 4.15%; in assay [4] it was -3.7%; in assay [5] it was -6.2%; in assay [6], -24.8%.

For the molecule `CSc1nc2c([nH]1)c(=O)n(C)c(=O)n2C`, the growth inhibition is 8.8% in assay [1]; 21.4% in assay [2]; 8.4% in assay [3]; -1.8% in assay [4]; 16.8% in assay [5]; 7.1% in assay [6].

As to `CN(C)S(=O)(=O)c1ccc(NC(=O)OC(C)(c2ccccc2)C2CCCCC2)cc1` (stereo unspecified), the growth inhibition in assay [1] was 17.4%; in assay [2], 2%; in assay [3] it was 4.05%; in assay [4], 7.75%; in assay [5], 1.35%; in assay [6], 4%.

Regarding `O=C(CC(O)(C(F)(F)F)C(F)(F)F)C(CCCl)C(O)(C(F)(F)F)C(F)(F)F` (stereo unspecified), the growth inhibition is 17.6% in assay [1]; 18.9% in assay [2]; 41.6% in assay [3]; 21.4% in assay [4]; 8.05% in assay [5]; 38.8% in assay [6].

On to `C=C1C(=O)OC2CCC3OC(C)(C)OC3C12` (stereo unspecified), for which the growth inhibition in assay [1] is 6.2%; in assay [2], 17.5%; in assay [3], 15.4%; in assay [4] it was -16.9%; in assay [5], 31.9%; in assay [6], 10.6%.

Consider `CC(=O)Nc1cc(=O)[nH]c2c1CCC2`, for which the growth inhibition in assay [1] was -4.05%; in assay [2], 5.25%; in assay [3] it was -1.8%; in assay [4], -16.4%; in assay [5] it was -3.6%; in assay [6], -4.7%.

For `NC(=O)c1nnn(-c2ccccc2)n1`, the growth inhibition in assay [1] is -9.75%; in assay [2], -8.9%; in assay [3] it was -10%; in assay [4] it was -12.3%; in assay [5], -5.75%; in assay [6] it was -12.7%.

With `CC(=O)Nc1ccc(S(=O)(=O)N/N=C/c2ccc3c(c2)OCO3)cc1`, the growth inhibition was 4.85% in assay [1]; -20.2% in assay [2]; 2.55% in assay [3]; 2.15% in assay [4]; -33.7% in assay [5]; -20.5% in assay [6].

`O=C1CSC(=S)N1c1ccco1`: the growth inhibition in assay [1] was 3.4%; in assay [2] it was -20.1%; in assay [3], 17.9%; in assay [4] it was 20.7%; in assay [5] it was -13.1%; in assay [6], 2.85%.

On to `CC1=C2C(=O)O[C@@H](c3ccoc3)[C@]2(C)CCC1`, for which the growth inhibition in assay [1] is 15.3%; in assay [2], -6.8%; in assay [3] it was 14.1%; in assay [4], -8.9%; in assay [5] it was 0.35%; in assay [6], 16.6%.

With `CCc1cc2c(ccc3ccccc32)c2c1CCC2`, the growth inhibition in assay [1] was -11.6%; in assay [2], -11.7%; in assay [3] it was -1.8%; in assay [4], -17.1%; in assay [5], 5.3%; in assay [6], 1.6%.

Consider `CCc1ccccc1OCC1CO1` (stereo unspecified), for which the growth inhibition in assay [1] is 10.9%; in assay [2] it was 3.5%; in assay [3] it was 11.2%; in assay [4], 2.2%; in assay [5] it was -11.9%; in assay [6], 18.2%.
